BAZ2B inh: inhibitors of human BAZ2B bromodomain. AlphaScreen BAZ2B-H3K14Ac peptide displacement. Potency, µM (highest dose often 114 µM), for inactives: at the top dose activity change, negative = inhibition, usual class: inhibitors. 360,000 tested, 4.4% active. AID 504333; further: on the % scale 0 is the no-effect control and ±100 the full control effect; nearly all actives have a fitted effect of over 60% in size
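Inhibition is scored as reduced AlphaScreen emission. The BAZ2B/b-H3(5-23)K14Ac complex (50 nM each) in PBS pH 7.4, 0.01% Tween-20 meets compound (up to 110 uM) for 30 min at RT before bead addition.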
G9a inh: blocks human histone lysine methyltransferase G9a | Q96KQ7 | G9a H3K9 monomethylation, AlphaScreen, 2 h | Potency, µM (titrated, usually from 102 µM), without a hit: at the highest dose activity, negative = inhibition, actives largely listed as inhibitors | 350,000 tested, 8.8% active; further: on the % scale 0 is the no-effect control and ±100 the full control effect; nearly all actives have a fitted effect of over 75% in size
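Step 1: enzyme (final 20 nM) with compound, 15 min RT. Step 2: substrate peptide 500 nM and SAM 20 uM, 2 h RT. Step 3: anti-H3K9me1 antibody and AlphaScreen beads, 10 min, then plate read.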
HP1b chromo inh: blocks HP1-beta chromodomain binding to methylated histone tails. AlphaScreen HP1-beta / biotin-H3K9me3 peptide binding. 390,000 tested, 0.56% active. P83916. AID 540317. Potency, µM (titrated, usually from 114 µM), without a hit: at the top dose activity change, negative = inhibition, most hits filed as inhibitors; further: nearly all actives have a fitted effect of over 70% in size
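HP1-beta protein (50 nM final) preincubated 30 min at room temperature with biotinylated H3(1-18)K9me3 peptide (50 nM) in PBS pH 7.4, 0.01% Tween-20, then compound added for 30 min. AlphaScreen streptavidin donor/nickel chelate acceptor beads (10 ug/mL final), 30 min dark, luminescence read.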
JMJD2A Tudor: inhibitors of human JMJD2A Tudor domain | O75164 | AlphaScreen JMJD2A-Tudor / H3K4me3 peptide binding | Potency, µM (top dose mostly 114 µM), for inactives: at the highest dose activity change, negative = inhibition, most hits filed as inhibitors | 390,000 tested, 4.4% active | AID 504339; further: on the % scale 0 is the no-effect control and ±100 the full control effect; nearly all actives have a fitted effect of over 50% in size
Target sequence (O75164 whole entry, looked up, the tested form may be a part): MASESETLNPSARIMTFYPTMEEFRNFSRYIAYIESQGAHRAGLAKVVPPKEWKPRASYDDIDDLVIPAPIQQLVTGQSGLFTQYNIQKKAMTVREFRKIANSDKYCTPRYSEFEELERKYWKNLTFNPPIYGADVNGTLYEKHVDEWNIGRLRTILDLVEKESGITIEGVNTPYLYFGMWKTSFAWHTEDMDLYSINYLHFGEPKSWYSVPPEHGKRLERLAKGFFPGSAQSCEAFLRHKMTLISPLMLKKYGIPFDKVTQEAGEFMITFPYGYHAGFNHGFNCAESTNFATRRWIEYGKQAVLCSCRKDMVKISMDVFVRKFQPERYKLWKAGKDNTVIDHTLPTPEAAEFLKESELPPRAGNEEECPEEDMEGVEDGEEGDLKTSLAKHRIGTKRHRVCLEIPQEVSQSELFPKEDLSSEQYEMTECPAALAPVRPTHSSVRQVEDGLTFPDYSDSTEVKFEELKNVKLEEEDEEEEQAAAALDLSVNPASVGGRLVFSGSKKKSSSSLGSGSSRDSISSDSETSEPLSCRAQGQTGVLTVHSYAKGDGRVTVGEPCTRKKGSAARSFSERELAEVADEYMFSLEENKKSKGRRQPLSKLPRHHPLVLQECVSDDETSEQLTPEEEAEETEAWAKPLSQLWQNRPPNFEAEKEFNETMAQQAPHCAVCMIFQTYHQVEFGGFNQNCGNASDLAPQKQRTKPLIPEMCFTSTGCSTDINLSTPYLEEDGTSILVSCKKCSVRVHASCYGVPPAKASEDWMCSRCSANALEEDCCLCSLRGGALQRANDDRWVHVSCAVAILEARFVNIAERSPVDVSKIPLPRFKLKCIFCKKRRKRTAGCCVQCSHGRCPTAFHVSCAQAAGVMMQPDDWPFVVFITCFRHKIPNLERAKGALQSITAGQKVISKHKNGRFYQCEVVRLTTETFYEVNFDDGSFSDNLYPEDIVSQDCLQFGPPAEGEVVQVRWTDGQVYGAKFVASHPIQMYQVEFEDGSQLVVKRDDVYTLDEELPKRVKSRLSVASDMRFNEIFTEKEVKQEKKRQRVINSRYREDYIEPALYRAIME
GLS inhibitor: blocks human kidney-isoform glutaminase activity; 410,000 tested, 0.21% active; GLS enzymatic activity, qHTS titration; Potency, µM (top dose mostly 45.5 µM), for inactives: at the highest dose activity change, negative = inhibition, hits mostly inhibitors; further: on the % scale 0 is the no-effect control and ±100 the full control effect
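hKGA in 45 mM KH2PO4 (pH 8.2), 0.02% Tween-20 with compound, then 1mM L-Glutamine (stock as added) plus glutamate oxidase/HRP/Amplex red coupling mix. Fluorescence read initially and after 30 min at RT; signal change reflects glutamate formation.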
Starred values were filed as active, the others as inactive; u = inconclusive; x = no result given; [ ] = another dose, or the depositor's remark. Only some compounds are listed: those with a hit (about 10% of all), similar ones and a draw of the others. The call rests on the fitted dose curve; in most records, active means well fitted curve in the direction sought with a large enough effect; inconclusive means small, poorly fitted or top-dose-only effect, or another doubt; inactive means no such curve, though single readings can be large; an effect the other way counts as inactive or inconclusive. Potency means the concentration at half of the fitted maximal effect.

SMILES	BAZ2B inh	G9a inh	HP1b chromo inh	JMJD2A Tudor	GLS inhibitor
O=C(NC1CC1)c1cc(-c2ccco2)nc2ccccc12	10µM*	10µM*	18µM*	8.9µM*	u
Cc1ccccc1-n1c(CNc2ccccc2)nc2ccccc2c1=O	x	x	33%	-29%	5%
Nc1ccnn1C1CCNCC1	3%	22µM*	u	-17%	1%
O=C1Nc2ccccc2C1Cc1nc2ccccc2c(=O)n1-c1ccccc1 (centres undefined)	79µM*	-35%	0%	-20%[11.4 µM]	56%
COc1ccc(N2C(=O)/C(=C/c3ccc(C)o3)C(=O)NC2=S)cc1	45µM*	10µM*	-15%	32µM*	u
COC(=NC1CCCC1)C(O)c1c[nH]c2ccccc12 (centres undefined)	-5%	-6%[59 µM]	23%	-16%	-17%
CCCCn1c(O)c(/C=N/N2CCCCC2c2cccnc2)c(=O)[nH]c1=S (centres undefined)	-7%	8.9µM*	30%	-8%	0%
CC(C)C[C@H](NC(=O)[C@@H]1CCCN1C(=O)[C@@H](N)Cc1ccc(O)cc1)C(=O)NCC(N)=O	-7%	-3%	25%	-6%	29%
CC1Cc2cc3c(cc2C(c2ccc(N)cc2)=NN1)OCO3 (centres undefined)	x	8.9µM*	x	x	x
O=[N+]([O-])c1ccc(O)c([N+](=O)[O-])c1	x	-49%[2.33 µM]	18%	u	-7%
CCCCN1C(=O)NC(=O)/C(=C/c2cnc(SC)nc2)C1=O	-34%	10µM*	-22%	u	-13%
COc1ccc(/C=C2\C(=O)NC(=S)N(C)C2=O)cc1C	u	x	8.9µM*	4µM*	135%
O=c1[nH]c2ccccc2n1C1CCN(C(CCc2ccccc2)c2nnnn2C2CCCCC2)CC1 (centres undefined)	x	x	x	x	8%
CCCCCCOc1ccc(CN2CCN(CCO)CC2)cc1	u	u	17%	-25%	1%
COc1cccc(CNCCc2ccc3c(c2)OCO3)c1OC	56µM*	9%[0.501 µM]	-13%	79µM*	1%
Cc1cc(OC(C)C(=O)NCc2ccncc2)c2c3c(c(=O)oc2c1)CCC3 (centres undefined)	-20%	41%	95%	-17%	-1%
C=CCn1c(O)c(C(CC)=NCCCO)c(=O)[nH]c1=O	8%	0%	35%	-6%	2%
O=C(Cc1ccccc1)OC(COCc1ccccc1)CN1CCOCC1 (centres undefined)	-1%	12%[12.7 µM]	27%	-19%	1%
O=C1NCCN2CCCC12 (centres undefined)	-8%	13µM*	54%	3%	9%
CC(N)Cc1c[nH]c2ccc(O)cc12 (centres undefined)	x	7.9µM*	39%	-17%	61%
CCCc1[nH]nc2c1C1(C(=O)N(Cc3ccccc3)c3ccccc31)C(C(=O)OC)=C(N)O2 (centres undefined)	-33%	50µM*	13%	-25%	5%
C#CC1(O)CCC2C3CCC4=CC(=O)CCC4(C)C3CCC21C (centres undefined)	x	-39%[2.33 µM]	x	x	1%
OCCN(Cc1ccccc1)Cc1cccc(F)c1	45µM*	7.1µM*	u	7.1µM*	7%
CCN(CC)c1ccc(CN(C)CCc2ccc(OC)c(OC)c2)cc1	45µM*	u	u	10µM*	21%
O=C(O)[C@H]1[C@H]2CN[C@H](C(=O)O)[C@H]21	x	8%[59 µM]	x	x	x
SMILES	BAZ2B inh	G9a inh	HP1b chromo inh	JMJD2A Tudor	GLS inhibitor
CNCCc1nc(N)n[nH]1	u	56µM*	15%	-8%	6%
CCC[N+]12CCC(CC1)C(C(O)(c1ccccc1)c1ccccc1)C2 (centres undefined)	-3%	-19%	40%	-2%	-13%
CCOC(=O)[C@]12Cc3ccc(C)cc3[C@H]1N(C1CCCCC1)C(=O)c1ccccc12	x	x	x	x	66%
CCN(Cc1ccc(Cl)nc1)/C(=C/[N+](=O)[O-])NC	x	-20%[12.7 µM]	x	x	6%
O=C(CNC(=O)c1ccc(Cl)cc1)Nc1ccc(Br)cc1C(=O)c1ccccc1	-8%	-14%[59 µM]	-7%	u	-13%
Cc1cccc(N=Nc2ccc(N(C)C)cc2)c1	7.1µM*	8.9µM*	11µM*	14µM*	50%
COc1ccc(-n2c(-c3ccccc3Br)nc3ccccc3c2=O)cc1	-22%	18%	-8%	-26%	-15%
CCOC(=O)c1ccc(N=C(CC)c2c(O)n(C)c(=O)n(C)c2=O)cc1	-38%	u	1%	u	0%
CN1C[C@H](CO)C[C@@H]2c3cccc4[nH]cc(c34)C[C@H]21	0%	3%	20%	-13%	6%
Cc1ccc(N2C(=O)NC(=O)/C(=C/c3ccc(-c4ccc(C(=O)O)c(Cl)c4)o3)C2=O)cc1	u	10µM*	24%	-20%	11µM*
CC(C)(C)C(=O)N1Cc2cc(-c3ccccc3)ccc2-n2nncc2C1	x	x	x	x	-4%
Cc1cc(/C=C2\C(=O)NC(=O)N(Cc3ccccc3)C2=O)c(C)n1-c1ccc(Cl)c(C(=O)O)c1	32µM*	13µM*	-87%	45µM*	10µM*
CNCCc1c(C)n[nH]c1C	0%	u	20%	-9%	9%
O=c1[nH]c(=O)n(Cc2ccc(F)cc2)c(O)c1C=NCCCN1CCOCC1	11%	-3%[12.7 µM]	40%	-6%	-2%
Cc1ccccc1-n1c(C)cc(/C=C2/C(=O)NC(=O)N(Cc3ccco3)C2=O)c1C	u	u	-11%	28µM*	7%
O=C(Cc1ccccc1)c1ccccn1	x	x	-20%	3.5µM*	0%
NNC(=O)c1ccc(Cl)cc1	-26%	-15%[59 µM]	40%	-2%	18%
COc1ccc2c(c1OC)C(=O)OC2c1c(O)n(Cc2ccc(F)cc2)c(=O)[nH]c1=O (centres undefined)	u	-48%[12.7 µM]	21%	79µM*	9%
CCOc1cc(CNCCc2cccc(F)c2)ccc1OC	45µM*	22µM*	71µM*	1.4µM*	-1%
Cc1ccc(CN(C)CCc2ccccn2)cc1	u	13µM*	u	3.2µM*	-2%
O=C(Nc1ccccc1)N1CC[C@@]2(CCCN(C(=O)Oc3ccccc3)C2)C1	x	-1%[12.7 µM]	x	x	x
NC(CCCCCP(=O)(O)O)C(=O)O (centres undefined)	x	6µM*	x	x	x
C#C[C@]1(O)CC[C@H]2[C@@H]3[C@H](O)C[C@H]4C[C@@H](O)CC[C@]4(C)[C@H]3CC[C@@]21C	x	x	x	x	0%
CS(=O)(=O)NCc1nnc2n1-c1ccc(Cl)cc1C(c1ccccc1)=NC2	-26%	0%[59 µM]	10%	-7%	-2%
O=C(O)c1ccc2[nH]cc(CCCCN3CC=C(c4ccccc4)CC3)c2c1	x	-39%[12.7 µM]	x	x	-15%

Assay outcomes from PubChem BioAssay.
